The panel holds about 83,000 compounds, 20% with a hit somewhere; the sample as a whole holds those more often.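 Cells were grown in 96-well plates and exposed to the test compound at a single concentration for 48 hours; results are reported as percent growth, with values below 10 considered active.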 Unmarked numbers belong to inactive results. Calls of active or inactive are those of the source.
What follows are molecules tested on SF-295 CNS (assay: NCI-60 one-dose screen, 48 h (100 = growth as untreated, 0 = no growth, -100 = all killed)). Settings: 10 µM unless noted.

Structure (SMILES)	growth
Cc1[nH]ccc2cc3nc4ccccc4c3cc12	20.1%
NS(=O)(=O)c1ccc(-n2ncc3c(N/N=C/c4ccccc4)ncnc32)cc1	29.8%
O=C(C(=O)c1cc(Br)ccc1O)c1cc(Br)ccc1O	67.9%
COc1ccc(-c2cnc(SCC(=O)Nc3ccc(-c4nc5ccccc5s4)cc3)n2-c2ccc(OC)cc2)cc1	113%
N#CSCC1CC(O)(c2ccccc2)C(c2ccccc2)C(c2ccc(Cl)cc2)O1 (stereo not given)	-77.9% (active)
OCc1n(Cc2ccc3ccccc3c2)cc[n+]1Cc1ccc2ccccc2c1	79.2%
c1ccc(-c2nc(Nc3nccnn3)c3ccccc3n2)cc1	98%
CCOC(=O)/C=C1/SC(=Nc2ccc(C#N)cc2)N(Cc2ccco2)C1=O	88.8%
Cc1cnc2nc(-c3ccc(N(C)C)cc3)cn2c1	106%
COc1ccc2c(c1)c(CC(=O)[Se]C)c(C)n2C(=O)c1ccc(Cl)cc1	12.7%
COc1cc(/C=C/C(=O)C(C(=O)/C=C/c2ccc(OC(=O)CCNc3nnc(C)s3)c(OC)c2)C(=O)CCNc2nnc(C)s2)ccc1OC(=O)CCNc1nnc(C)s1	2.23% (active)
O=C1C2C(C(=O)N1CC[Se][Se]CCN1C(=O)C3C(C1=O)[C@H]1C=C[C@@H]3C1)[C@H]1C=C[C@@H]2C1 (stereo not given in full)	-78.2% (active)
COc1ccc(OC)c(CCn2cncc2-c2c[nH]c3cc(Br)ccc23)c1	18.4%
CN(C)c1ncnc2c1ncn2C1CCCCO1 (stereo not given)	116%
COc1ccc2c(c1)sc1nc(-c3ccc(Br)cc3)cn12	89.2%
O=C(Nc1ccccc1OC(=O)c1ccccc1)c1ccccc1	109%
Cc1csc(C#Cc2cncc(O)c2)n1	121%
COc1ccc2nc(NC(=O)CN3CCn4c(nnc4C(F)(F)F)C3)sc2c1	92.5%
CCOC(=O)C(Br)=P(c1ccccc1)(c1ccccc1)c1ccccc1	110%
C=CCN(/C=C/CN(CC=C)CC=C)CC=C	84.3%

Structure (SMILES)	growth
O=C1NC(=S)S/C1=C\c1cc(Br)ccc1O	111%
COc1ccc(C(=O)/C=C/c2cccc(Nc3ccnc4cc(Cl)ccc34)c2)cc1	30.6%
CCCCCCCCCCOC(C)=O	80%
O=C1C(=O)c2c(nc3ccc(Cl)cn23)-c2ccccc21	-80.3% (active)
CC(=O)OCC(=O)[C@@]1(O)CC[C@H]2[C@@H]3CCC4=CC(=O)CC[C@]4(C)[C@@]3(F)[C@@H](O)C[C@@]21C	115%
CCc1nn2c(-c3ccc(Cl)cc3C)c(-c3cc(OC)c(OC)c(OC)c3)nc2s1	95.3%
COc1cc(/C=C/C(=O)C(C(=O)/C=C/c2ccc(OC(=O)CCNC34CC5CC(CC(C5)C3)C4)c(OC)c2)C(=O)CCNC23CC4CC(CC(C4)C2)C3)ccc1OC(=O)CCNC12CC3CC(CC(C3)C1)C2 (stereo not given)	37.5%
CN(C)c1ccc(-c2nc3ncc(Br)cc3o2)cc1	109%
CCCc1n(Cc2ccc3ccccc3c2)cc[n+]1Cc1ccc2ccccc2c1	-1.49% (active)
N#Cc1c(-c2ccccc2)cc(-c2ccccc2)n(CCC(=O)O)c1=O	37.3%
C=C1CCC2C3(C)COC(c4ccccc4)OC3CCC2(C)C1C/C=C1/C(=O)OCC1OC(C)=O (stereo not given)	100%
O=C(CNC(=O)c1cccc2ccccc12)Nc1ccccc1Cc1ccccc1	17.1% [5 µM]
COC(=O)C1=CCC(n2cnc3c(N)ncnc32)O1 (stereo not given)	113%
O=C(NC1CCCCC1)c1ccc(Nc2ncnc3c2cnn3-c2ccccc2)cc1	73.4%
COc1ccc(-c2cc(-c3cccnc3)nc3sc(C(=O)Nc4ccccc4)c(N)c23)cc1OC	77.2%
Clc1ccc(C2=NN(c3ccc(Cl)cc3)C(c3cccc(Nc4ccnc5cc(Cl)ccc45)c3)C2)cc1 (stereo not given)	88.6%
CCCCN=C(N)c1ccc(OCCSCCOc2ccc(C(N)=NCCCC)cc2)cc1	-36.4% (active)
C/C(=C\CCc1ccoc1)CC/C=C(\C)CCCC1COC(=O)C1 (stereo not given)	99%
Oc1c(Cl)cc(Oc2cc(Cl)c(O)c(CN3CCOCC3)c2)cc1CN1CCOCC1	99.4%
CCOC(=O)CCN(c1c(Cl)ssc1=O)C(C)C	119%

What follows are molecules tested on SF-539 CNS in the same assay as above. Settings: 10 µM unless noted.

Structure (SMILES)	growth
Cc1[nH]ccc2cc3nc4ccccc4c3cc12	34%
NS(=O)(=O)c1ccc(-n2ncc3c(N/N=C/c4ccccc4)ncnc32)cc1	76.2%
O=C(C(=O)c1cc(Br)ccc1O)c1cc(Br)ccc1O	53.2%
COc1ccc(-c2cnc(SCC(=O)Nc3ccc(-c4nc5ccccc5s4)cc3)n2-c2ccc(OC)cc2)cc1	102%
N#CSCC1CC(O)(c2ccccc2)C(c2ccccc2)C(c2ccc(Cl)cc2)O1 (stereo not given)	-96.4% (active)
OCc1n(Cc2ccc3ccccc3c2)cc[n+]1Cc1ccc2ccccc2c1	68.3%
c1ccc(-c2nc(Nc3nccnn3)c3ccccc3n2)cc1	99.1%
CCOC(=O)/C=C1/SC(=Nc2ccc(C#N)cc2)N(Cc2ccco2)C1=O	38.1%
Cc1cnc2nc(-c3ccc(N(C)C)cc3)cn2c1	100%
COc1ccc2c(c1)c(CC(=O)[Se]C)c(C)n2C(=O)c1ccc(Cl)cc1	-17.4% (active)
COc1cc(/C=C/C(=O)C(C(=O)/C=C/c2ccc(OC(=O)CCNc3nnc(C)s3)c(OC)c2)C(=O)CCNc2nnc(C)s2)ccc1OC(=O)CCNc1nnc(C)s1	-15.8% (active)
O=C1C2C(C(=O)N1CC[Se][Se]CCN1C(=O)C3C(C1=O)[C@H]1C=C[C@@H]3C1)[C@H]1C=C[C@@H]2C1 (stereo not given in full)	-86.7% (active)
COc1ccc(OC)c(CCn2cncc2-c2c[nH]c3cc(Br)ccc23)c1	56.3%
CN(C)c1ncnc2c1ncn2C1CCCCO1 (stereo not given)	103%
COc1ccc2c(c1)sc1nc(-c3ccc(Br)cc3)cn12	105%
O=C(Nc1ccccc1OC(=O)c1ccccc1)c1ccccc1	95.7%
Cc1csc(C#Cc2cncc(O)c2)n1	108%
COc1ccc2nc(NC(=O)CN3CCn4c(nnc4C(F)(F)F)C3)sc2c1	93.7%
CCOC(=O)C(Br)=P(c1ccccc1)(c1ccccc1)c1ccccc1	101%
C=CCN(/C=C/CN(CC=C)CC=C)CC=C	99.7%

Structure (SMILES)	growth
O=C1NC(=S)S/C1=C\c1cc(Br)ccc1O	93.1%
COc1ccc(C(=O)/C=C/c2cccc(Nc3ccnc4cc(Cl)ccc34)c2)cc1	28.4%
CCCCCCCCCCOC(C)=O	96.1%
O=C1C(=O)c2c(nc3ccc(Cl)cn23)-c2ccccc21	-100% (active)
CC(=O)OCC(=O)[C@@]1(O)CC[C@H]2[C@@H]3CCC4=CC(=O)CC[C@]4(C)[C@@]3(F)[C@@H](O)C[C@@]21C	90.8%
CCc1nn2c(-c3ccc(Cl)cc3C)c(-c3cc(OC)c(OC)c(OC)c3)nc2s1	92.6%
COc1cc(/C=C/C(=O)C(C(=O)/C=C/c2ccc(OC(=O)CCNC34CC5CC(CC(C5)C3)C4)c(OC)c2)C(=O)CCNC23CC4CC(CC(C4)C2)C3)ccc1OC(=O)CCNC12CC3CC(CC(C3)C1)C2 (stereo not given)	-23.7% (active)
CN(C)c1ccc(-c2nc3ncc(Br)cc3o2)cc1	91.4%
CCCc1n(Cc2ccc3ccccc3c2)cc[n+]1Cc1ccc2ccccc2c1	1.21% (active)
N#Cc1c(-c2ccccc2)cc(-c2ccccc2)n(CCC(=O)O)c1=O	62.5%
C=C1CCC2C3(C)COC(c4ccccc4)OC3CCC2(C)C1C/C=C1/C(=O)OCC1OC(C)=O (stereo not given)	105%
O=C(CNC(=O)c1cccc2ccccc12)Nc1ccccc1Cc1ccccc1	26.7% [5 µM]
COC(=O)C1=CCC(n2cnc3c(N)ncnc32)O1 (stereo not given)	98%
O=C(NC1CCCCC1)c1ccc(Nc2ncnc3c2cnn3-c2ccccc2)cc1	43.7%
COc1ccc(-c2cc(-c3cccnc3)nc3sc(C(=O)Nc4ccccc4)c(N)c23)cc1OC	73.3%
Clc1ccc(C2=NN(c3ccc(Cl)cc3)C(c3cccc(Nc4ccnc5cc(Cl)ccc45)c3)C2)cc1 (stereo not given)	96.5%
CCCCN=C(N)c1ccc(OCCSCCOc2ccc(C(N)=NCCCC)cc2)cc1	55%
C/C(=C\CCc1ccoc1)CC/C=C(\C)CCCC1COC(=O)C1 (stereo not given)	93.4%
Oc1c(Cl)cc(Oc2cc(Cl)c(O)c(CN3CCOCC3)c2)cc1CN1CCOCC1	98.2%
CCOC(=O)CCN(c1c(Cl)ssc1=O)C(C)C	97.7%
